Only some compounds are listed: those with a hit (about 0.89% of all), similar ones and a draw of the others.
LAP4 TOR yeast: modulators of TOR pathway LAP4-GFP in S. cerevisiae | AID 2023 | GFP response vs DMSO, % at 10 µM | 0.34% of 320,000 active | S. cerevisiae LAP4-GFP multiplex, flow cytometry GFP, 3 h; median GFP as percent of DMSO wells;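 active = GFP response vs DMSO above a set limit, about the screen mean plus 3 SD, cut at about 150% in these data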
RPL19A-GFP yeast: alters RPL19A-GFP fluorescence in TOR pathway yeast screen | S. cerevisiae RPL19A-GFP strain, flow cytometry, 3 h; stronger effect = lower value | 0.3% of 330,000 active | percent response vs DMSO, % at 10 µM;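 active = percent response vs DMSO below 50%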;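 also: median channel GFP fluorescence of the barcoded RPL19A-GFP strain; ratio of sample median GFP to plate DMSO average so 100% = DMSO; lower means less RPL19A-GFP as with rapamycin TOR inhibition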
AGP1-GFP MLPCN: alters AGP1-GFP fluorescence in TOR pathway yeast screen; S. cerevisiae AGP1-GFP multiplex flow cytometry, 3 h; GFP as percent of DMSO wells; GFP response vs DMSO, % at 10 µM; 0.02% of 320,000 active;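 active = GFP response relative to DMSO above a set limit, near screen average plus 3 SD, cut at about 150% in these data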;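 also: median GFP channel fluorescence of the gated AGP1 strain per well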
CIT2-GFP yeast: modulators of TOR pathway CIT2-GFP in S. cerevisiae; S. cerevisiae CIT2-GFP strain, flow cytometry, 3 h; 100 means same as DMSO wells; GFP response vs DMSO, % at 10 µM; 0.065% of 320,000 active; AID 2029;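 active = GFP response relative to DMSO above a set limit, near the screen mean plus 3 SD, cut at about 150% in these data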;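 also: ratio of well median GFP fluorescence to mean of DMSO wells on the plate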
MEP2 TOR yeast: modulators of TOR pathway MEP2-GFP in S. cerevisiae. GFP response vs DMSO, % at 10 µM. AID 2016. S. cerevisiae MEP2-GFP strain, flow cytometry GFP, 3 h; 100% = DMSO control level. 0.51% of 330,000 active;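 active = GFP response versus DMSO above a set limit, roughly screen mean plus 3 SD, cut at about 180% in these data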;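 also: median GFP fluorescence of the barcode-gated MEP2-GFP cells per well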
LAP4 cherry2: yeast LAP4-GFP modulation, second cherry pick. shares compounds with LAP4 TOR yeast. S. cerevisiae LAP4-GFP strain, flow cytometry GFP, 3 h. GFP response vs DMSO, % at 10 µM. 20% of 590 active. AID 2621;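 active = GFP signal as percent of the solvent control above about 150%, meaning raised reporter expression, limit read from the data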;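 also: ratio of well median GFP fluorescence to plate DMSO mean so 100% = DMSO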
MEP2-GFP pick2: second confirmation of modulators of TOR reporter MEP2-GFP in yeast; shares compounds with LAP4 TOR yeast; S. cerevisiae MEP2-GFP strain, flow cytometry GFP, 3 h; GFP response vs DMSO, % at 10 µM; 10% of 590 active; AID 2622;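 active = GFP signal above 150% of the solvent control wells, that is a rise of more than half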;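 also: median channel GFP fluorescence of all gated yeast cells per well; ratio of median GFP to plate DMSO average so 100% = DMSO level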
RPL19A-GFP pick2: reconfirmed modulator of RPL19A-GFP TOR reporter in yeast. S. cerevisiae RPL19A-GFP strain, flow cytometry GFP, 3 h; stronger effect = lower value; 100% means same as DMSO wells. 3% of 590 active. shares compounds with LAP4 TOR yeast. GFP response vs DMSO, % at 10 µM;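 active = under 65% GFP response relative to DMSO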;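 also: median GFP channel fluorescence per well over the all cells gate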
CIT2-GFP pick2: reconfirmed modulator of CIT2-GFP TOR reporter in yeast | AID 2624 | 8% of 590 active | shares compounds with LAP4 TOR yeast | GFP response vs DMSO, % at 10 µM | S. cerevisiae CIT2-GFP strain, flow cytometry GFP, 3 h; DMSO control wells read 100%;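 active = GFP response vs DMSO above about 150%, limit read from the data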;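 also: median green fluorescence per well over all gated yeast cells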
AGP1 GFP CP2: second confirmation of modulators of TOR reporter AGP1-GFP in yeast | percent response vs DMSO, % at 10 µM | S. cerevisiae AGP1-GFP strain, flow cytometry GFP, 3 h | shares compounds with LAP4 TOR yeast | 590 tested, under 10 active | AID 2643;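 active = over 150 percent of DMSO response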;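 also: median GFP channel fluorescence over all cells without mother daughter split; sample median GFP divided by mean DMSO control so 100% equals DMSO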
s288c autofluor: yeast s288c autofluorescence artifact, counter-screen; shares compounds with LAP4 TOR yeast; S. cerevisiae s288c, 520 nm autofluorescence, flow cytometry, 3 h; stronger effect = higher value; zero means same as solvent-only cells; fluorescence change (kMESF span) at 33 µM; 610 tested, under 10 active; AID 2757;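 active = fluorescence span over the dose series, or activity score, above about 33, limit read from the data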
The depositor's hits bear a star.

Results for CCOC(=O)c1c(O)c2ccccc2n(CC)c1=O ?
LAP4 TOR yeast: 141.6; RPL19A-GFP yeast: 74.1; AGP1-GFP MLPCN: 81.0; CIT2-GFP yeast: 84.2; MEP2 TOR yeast: 106.1

What do the screens show for `CCn1c(=O)c(C(=O)Nc2nc3ccccc3[nH]2)c(O)c2ccccc21`?
LAP4 TOR yeast: 176.3*; RPL19A-GFP yeast: 66.9; AGP1-GFP MLPCN: 39.8; CIT2-GFP yeast: 84.5; MEP2 TOR yeast: 125.7; s288c autofluor: 4.44

How did O=C(CSCc1ccccc1)N=Nc1c(O)[nH]c2ccccc12 do in these assays?
LAP4 TOR yeast: 90.2; RPL19A-GFP yeast: 101.1; AGP1-GFP MLPCN: 98.0; CIT2-GFP yeast: 98.4; MEP2 TOR yeast: 99.6

Results for COc1ccc(NC(=O)/C(Cl)=C(/Cl)S(=O)Cc2ccccc2)cn1 (stereo unspecified) ?
LAP4 TOR yeast: 288.2*; RPL19A-GFP yeast: 78.2; AGP1-GFP MLPCN: 84.5; CIT2-GFP yeast: 89.9; MEP2 TOR yeast: 99.6; s288c autofluor: 1.11

What do the screens show for `C=C(CC[C@@H](O)C(C)(C)O)[C@H]1CC[C@]2(C)[C@@H]1CCC1[C@@]3(C)CCC(=O)C(C)(C)C3CC[C@]12C` (stereo partly specified)?
LAP4 TOR yeast: 157.8*; RPL19A-GFP yeast: 98.6; AGP1-GFP MLPCN: 111.5; CIT2-GFP yeast: 81.7; MEP2 TOR yeast: 88.5; LAP4 cherry2: 105.8; MEP2-GFP pick2: 96.5; RPL19A-GFP pick2: 95.8; CIT2-GFP pick2: 92.7; AGP1 GFP CP2: 100.6

Results for COc1ccc(-c2nc(-c3cccs3)c(-c3cccs3)[nH]2)cc1O ?
LAP4 TOR yeast: 164.4*; RPL19A-GFP yeast: 67.5; AGP1-GFP MLPCN: 51.0; CIT2-GFP yeast: 104.4; MEP2 TOR yeast: 101.3; LAP4 cherry2: 106.2; MEP2-GFP pick2: 101.3; RPL19A-GFP pick2: 98.0; CIT2-GFP pick2: 97.3; AGP1 GFP CP2: 96.9

How did Cc1ccc(N=Cc2nc(-c3ccco3)oc2O)cc1 do in these assays?
LAP4 TOR yeast: 118.9; RPL19A-GFP yeast: 91.0; AGP1-GFP MLPCN: 90.7; CIT2-GFP yeast: 91.9; MEP2 TOR yeast: 95.4

What do the screens show for `Cc1ccc(CN2C(=O)[C@@H]3Cc4c([nH]c5ccccc45)C(C)(C)N3C2=O)cc1`?
LAP4 TOR yeast: 137.2; RPL19A-GFP yeast: 99.6; AGP1-GFP MLPCN: 85.2; CIT2-GFP yeast: 90.3; MEP2 TOR yeast: 93.0

Results for CCCc1cc(NCc2ccccn2)n2nc(C)c(-c3ccccc3)c2n1 ?
LAP4 TOR yeast: 157.6*; RPL19A-GFP yeast: 90.3; AGP1-GFP MLPCN: 70.4; CIT2-GFP yeast: 66.9; MEP2 TOR yeast: 98.7; s288c autofluor: 2.02

High-throughput results: PubChem BioAssay, NMMLSC
